Measurements taken from the supplement of paper PMC7411054.
Counter-ions that a name gives are not always drawn.

Assays:
Experiment in all cases: lowest phenotypically active concentration; higher = less potent
Conditions in all cases: treatment time: 24 h
A549-CANX-COX4 = test system: A549-CANX-COX4
Summary of the method: (§1)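 Each of fifteen gene-edited A549, HepG2 and WPMY1 reporter lines, marked with BFP for segmentation and GFP and RFP/FusionRed, was treated in four wells at 0.3, 1, 3 or 9 µM for 24 h prior to live imaging. Normalisation of per-well live-cell features used solvent control wells. Deviation needed ≥3 of 4 wells beyond the 95th percentile of control Euclidean distances, and reproducibility needed a median replicate Pearson correlation above the 95th percentile of non-replicates. Both were required for phenotypic activity.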

A549-TP53BP1-CLTA = test system: A549-TP53BP1-CLTA
Summary of the method: as §1

HepG2-CANX-COX4 = test system: HepG2-CANX-COX4
Summary of the method: as §1

HepG2-GM130-SQSTM1 = test system: HepG2-GM130-SQSTM1
Summary of the method: as §1

HepG2-TUBA1B-RELA = test system: HepG2-TUBA1B-RELA
Summary of the method: as §1

WPMY1-ACTB-RAB5A = test system: WPMY1-ACTB-RAB5A
Summary of the method: as §1

WPMY1-CANX-COX4 = test system: WPMY1-CANX-COX4
Summary of the method: as §1

WPMY1-GM130-SQSTM1 = test system: WPMY1-GM130-SQSTM1
Summary of the method: as §1

WPMY1-TP53BP1-CLTA = test system: WPMY1-TP53BP1-CLTA
Summary of the method: as §1

WPMY1-TUBA1B-RELA = test system: WPMY1-TUBA1B-RELA
Summary of the method: as §1

Measured: lowest phenotypically active concentration

O=C1N=C(NCc2cccs2)S/C1=C\c1ccc2ncccc2c1
1 µM: WPMY1-GM130-SQSTM1
9 µM: HepG2-GM130-SQSTM1
3 µM: all other assays above

Nc1ncnc(Nc2ccc(OCc3ccccc3)c(Cl)c2)c1/C=N/OCCN1CCOCC1
9 µM: A549-CANX-COX4 | HepG2-GM130-SQSTM1 | HepG2-TUBA1B-RELA
1 µM: A549-TP53BP1-CLTA

CC(C)CNc1nc(-c2cccc3ncccc23)cn2c(-c3ccc(C(=O)NC4CC4)cc3)cnc12
not listed: WPMY1-CANX-COX4 | WPMY1-TUBA1B-RELA
1 µM: all other assays above

CCCCNNC(=O)c1ccc(Br)cc1
1 µM: HepG2-CANX-COX4 | HepG2-GM130-SQSTM1
3 µM: A549-CANX-COX4 | A549-TP53BP1-CLTA | WPMY1-GM130-SQSTM1
not listed: WPMY1-ACTB-RAB5A
9 µM: all other assays above

C=CC(=O)Nc1cccc(Nc2nc(Nc3ccc(Oc4ccnc(C(=O)NC)c4)cc3)ncc2F)c1
3 µM: WPMY1-ACTB-RAB5A
not listed: HepG2-CANX-COX4 | WPMY1-TP53BP1-CLTA | WPMY1-TUBA1B-RELA
9 µM: all other assays above

N#CC[C@@H](C1CCCC1)n1cc(-c2ncnc3[nH]ccc23)cn1 [ruxolitinib-(S)]
3 µM: WPMY1-TUBA1B-RELA
not listed: WPMY1-GM130-SQSTM1 | WPMY1-TP53BP1-CLTA
9 µM: all other assays above

CC(C)(C)c1cc(C(=O)/C=C/c2ccc(C(=O)O)cc2)cc(C(C)(C)C)c1
3 µM: WPMY1-TUBA1B-RELA
9 µM: A549-CANX-COX4 | HepG2-GM130-SQSTM1
not listed: A549-TP53BP1-CLTA | HepG2-TUBA1B-RELA
≤ 0.3 µM: all other assays above

O=c1c(-c2ccc(O)cc2)coc2cc(O[C@@H]3O[C@H](CO)[C@@H](O)[C@H](O)[C@H]3O)cc(O)c12 [Genistin]
9 µM: A549-CANX-COX4 | A549-TP53BP1-CLTA | WPMY1-ACTB-RAB5A | WPMY1-CANX-COX4 | WPMY1-TP53BP1-CLTA

Cc1nnc(-c2ccc3occ(-c4ccc(S(C)=O)cc4)c3c2)o1 (stereo unspecified)
3 µM: HepG2-TUBA1B-RELA
not listed: WPMY1-TUBA1B-RELA
9 µM: all other assays above

Cc1cc(F)c(Nc2ncnc3cc(OCc4ccccc4)ccc23)cc1O
9 µM: A549-CANX-COX4 | WPMY1-TUBA1B-RELA
3 µM: WPMY1-CANX-COX4

CCc1cncnc1N1CCN(Cc2nc3cc(C(F)(F)F)ccc3[nH]2)CC1
9 µM: A549-CANX-COX4 | HepG2-CANX-COX4 | HepG2-GM130-SQSTM1 | WPMY1-TUBA1B-RELA
3 µM: HepG2-TUBA1B-RELA

O=c1cc(-c2ccccc2)oc2c(O)c(O)ccc12 [7,8-Dihydroxyflavone]
not listed: A549-TP53BP1-CLTA | HepG2-TUBA1B-RELA | WPMY1-TP53BP1-CLTA
9 µM: all other assays above

C/C(=N/NC(=N)N)c1ccc(NC(=O)Nc2ccc(/C(C)=N/NC(=N)N)cc2)cc1
9 µM: A549-CANX-COX4 | HepG2-CANX-COX4 | WPMY1-GM130-SQSTM1
3 µM: HepG2-GM130-SQSTM1 | HepG2-TUBA1B-RELA | WPMY1-ACTB-RAB5A | WPMY1-CANX-COX4

CN(C)c1ccc(/C=C2\C(=O)Nc3ccccc32)cc1
3 µM: A549-TP53BP1-CLTA | WPMY1-CANX-COX4 | WPMY1-GM130-SQSTM1
not listed: HepG2-CANX-COX4 | WPMY1-TUBA1B-RELA
9 µM: all other assays above

c1cc(-c2cc(C3CCNCC3)[nH]n2)ccn1
9 µM: A549-CANX-COX4 | HepG2-CANX-COX4 | WPMY1-ACTB-RAB5A | WPMY1-CANX-COX4

C=C1C(=O)O[C@@H]2C=C(C)CCC=C(C)CC[C@@H]12 [Costunolide]
3 µM: HepG2-GM130-SQSTM1
not listed: A549-TP53BP1-CLTA | HepG2-TUBA1B-RELA | WPMY1-CANX-COX4
9 µM: all other assays above

N#C/C(=C/c1ccc(O)c(O)c1)C(=O)NCCCCc1ccccc1
not listed: A549-TP53BP1-CLTA | HepG2-TUBA1B-RELA
9 µM: all other assays above

COc1ccc(-c2cc(=O)c3c(O)cc(O)cc3o2)cc1O [Diosmetin]
9 µM: A549-CANX-COX4 | HepG2-TUBA1B-RELA | WPMY1-CANX-COX4 | WPMY1-TP53BP1-CLTA | WPMY1-TUBA1B-RELA

C=C1C(=O)O[C@@H]2[C@H]3O[C@]3(C)CCC=C(C)CC[C@@H]12 [Parthenolide]
3 µM: HepG2-GM130-SQSTM1
not listed: A549-TP53BP1-CLTA | HepG2-TUBA1B-RELA | WPMY1-TP53BP1-CLTA
9 µM: all other assays above

CC(C)C(=O)SCCCCCCC(=O)Nc1nc(-c2ccccc2)cs1
3 µM: HepG2-CANX-COX4
1 µM: A549-CANX-COX4 | WPMY1-ACTB-RAB5A | WPMY1-CANX-COX4 | WPMY1-GM130-SQSTM1 | WPMY1-TUBA1B-RELA
9 µM: WPMY1-TP53BP1-CLTA

Nc1nccc(-c2ccc3noc(-c4ccc(Cl)cc4)c3c2)n1 [PIM-1 Inhibitor 2]
not listed: HepG2-CANX-COX4 | HepG2-GM130-SQSTM1 | HepG2-TUBA1B-RELA
9 µM: all other assays above

O=C(Nc1ccccc1)c1cc([N+](=O)[O-])ccc1Cl
9 µM: A549-CANX-COX4 | WPMY1-CANX-COX4

Cc1cccc(C)c1OCC(=O)N[C@@H](Cc1ccccc1)[C@@H](O)C[C@H](Cc1ccccc1)NC(=O)[C@H](C(C)C)N1CCCNC1=O [lopinavir]
9 µM: A549-CANX-COX4 | HepG2-TUBA1B-RELA | WPMY1-CANX-COX4

O=S(=O)(c1cccc2c(O)nccc12)N1CCCNCC1 [HA 1100 hydrochloride]
3 µM: WPMY1-CANX-COX4 | WPMY1-TUBA1B-RELA
≤ 0.3 µM: HepG2-CANX-COX4
not listed: HepG2-TUBA1B-RELA
9 µM: all other assays above

C[C@@H](Nc1ncnc2[nH]c(-c3ccc(O)cc3)cc12)c1ccccc1 [PKI 166 hydrochloride]
9 µM: HepG2-CANX-COX4 | HepG2-TUBA1B-RELA | WPMY1-ACTB-RAB5A | WPMY1-TUBA1B-RELA
not listed: HepG2-GM130-SQSTM1
3 µM: all other assays above
